# The sample as a whole holds a higher share of hits than the screen did.
# CHX counter – counter-screen hit for Shiga toxin inhibitors, cycloheximide | cell reporter, cycloheximide protein synthesis inhibition counterscreen | max response, % | 300,000 compounds, 12% hits | AID 2314; in the data active = max response mostly above about 13%, no sharp cut-off; inactive = mostly below about 14%; also: read at 38.3 µM for the half of the compounds with a filed dose; 0% is about no effect
# LmPK inh – LmPK (Leishmania mexicana) enzyme inhibition. AID 1721. Q27686. purified LmPK, Kinase-Glo ATP luminescence, 1 h. 290,000 compounds, 0.37% hits. Potency, µM (highest dose often 57.5 µM), for inactives: top-dose activity change, negative = inhibition, hits mostly inhibitors; also: potency is read from the fitted curve at half-maximal effect; % is scaled to controls: 0 for no effect and ±100 for the full control effect
#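 Kinase-Glo luminescence read after 1 h RT reaction of 0.1 nM LmPK with 0.5 mM PEP and 0.1 mM ADP. Activity scaled between uninhibited and enzyme-free controls.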
# Giardia FBPA inh – inhibitors of Giardia lamblia fructose-1,6-bisphosphate aldolase; purified Giardia FBPA; 290,000 compounds, 0.71% hits; Potency, µM (top dose mostly 59.6 µM), inactives show at the highest dose activity, negative = inhibition, most hits filed as inhibitors; also: potency is read from the fitted curve at half-maximal effect; % is scaled to controls: 0 for no effect and ±100 for the full control effect; nearly all actives have a fitted effect of over 55% in size
# Target sequence (A8B2U2 whole entry, looked up): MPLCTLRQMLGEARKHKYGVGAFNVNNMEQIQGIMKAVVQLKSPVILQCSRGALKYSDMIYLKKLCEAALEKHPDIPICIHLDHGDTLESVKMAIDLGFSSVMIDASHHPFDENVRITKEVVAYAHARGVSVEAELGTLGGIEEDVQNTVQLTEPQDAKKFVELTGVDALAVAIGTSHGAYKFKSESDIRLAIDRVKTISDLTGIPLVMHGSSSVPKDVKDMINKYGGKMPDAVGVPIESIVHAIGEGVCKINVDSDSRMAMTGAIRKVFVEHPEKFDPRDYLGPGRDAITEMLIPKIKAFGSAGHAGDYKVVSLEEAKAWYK
#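 Giardia FBPA (40 nM reagent) was preincubated 10 min at RT with compound (up to 57.5 uM final), then substrate plus GAPDH/TPI/NAD/arsenate coupling system with diaphorase/resazurin was added; resorufin fluorescence (525/598 nm) was read after 20 min.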
# Shiga inhibitor – Shiga toxin inhibition | Vero cells, Shiga toxin protein synthesis inhibition reporter | inhibition, % at 38.7 µM | 290,000 compounds, 9.2% hits | AID 2315; in the data active = inhibition mostly above about 28%, no sharp cut-off; inactive = mostly below about 43%; also: 0% is about no effect
# Sm TGR inh – S. mansoni TGR enzyme inhibition | Q962Y6 | purified TGR, DTNB reduction, TNB absorbance 405 nm | Potency, µM (series often up to 114 µM), without a hit: top-dose activity change, negative = inhibition, actives largely listed as inhibitors | 360,000 compounds, 3% hits; also: potency is read from the fitted curve at half-maximal effect; % is scaled to controls: 0 for no effect and ±100 for the full control effect; nearly all actives have a fitted effect of over 60% in size
#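 First, TGR (20 nM dispensed) and NADPH were mixed with compound. Second, a 15 min room-temperature incubation followed. Third, further NADPH and then DTNB were added to start the reaction. Finally, TNB absorbance was monitored kinetically.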
# TbPYK inhibitor – inhibitors of Trypanosoma brucei pyruvate kinase | Q57TT1 | TbPYK enzyme, Kinase-Glo Plus ATP luminescence, 45 min | Potency, µM (titrated, usually from 76.8 µM), for the others: top-dose activity, negative = inhibition, most hits filed as inhibitors | 410,000 compounds, 0.12% hits; also: potency is read from the fitted curve at half-maximal effect; % is scaled to controls: 0 for no effect and ±100 for the full control effect; nearly all actives have a fitted effect of over 50% in size
#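 In this concentration-response screen, enzyme-free wells defined baseline while DMSO plates tracked drift. Each reaction combined TbPYK, substrate, compound and 130 uM ADP for 45 min at room temperature. Kinase-Glo Plus luminescence gave the signal.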
# * = called active by the depositor; ? = inconclusive; / = no result shown; + = active, no number; [ ] = dose if it differs, or a comment. Unless noted, calls follow the shape of the dose curve; as a rule, active = well fitted curve in the direction sought with a large enough effect; inconclusive = small, poorly fitted or top-dose-only effect, or another doubt; inactive = no such curve, though single readings can be large; an effect the other way counts as inactive or inconclusive.
SMILES,CHX counter,LmPK inh,Giardia FBPA inh,Shiga inhibitor,Sm TGR inh,TbPYK inhibitor
Cc1ccc(NC(=O)c2ccccc2)cc1OC(=O)c1ccccc1,13*,-3%,-5%,-3,1%,?
CCc1nc2ccc(C(=O)NCc3ccc(N(C)C)cc3)cc2nc1CC,/,/,/,/,0%,3%
COc1ccc(C)cc1NC(=O)N(C(C)C)C1CCN(C(C)=O)CC1,/,/,/,/,6%,-2%
COC(=O)C1=C[C@@H](C(=O)OC)C2C3=C(C(=O)[C@@]2(C)NC(=O)c2ccccc2)[C@H](C)n2c(=O)n(C)c(=O)n2[C@@H]3C1 (stereo not given in full),-3,/,3%,3,/,/
O=C(CCSCc1ccccc1Cl)NC1CCCCC1,37*,13%,7%,95*,0%,-7%
Clc1ccccc1OCCSc1nnc(-c2cccs2)o1,/,/,/,/,-13%,-2%
C/C(=N/Nc1ccccc1[N+](=O)[O-])c1ccc(C)c([N+](=O)[O-])c1,16*,5%,-8%,-6,-2%,-8%
CCOC(=O)N1C(=O)[C@](c2ccc(Cl)cc2)(C(C)C)N1C(=O)OCC,12,-4%,-5%,-3,18µM*,-12%
CC(=O)N=c1sc2cc(C)ccc2n1C,29*,5%,1%,147*,-1%,-10%
COc1cccc(CN2CCN(C(=O)c3ccc(-c4ccccc4)cc3)CC2)c1OC,0,-4%,?,-8,/,-1%
COc1cc(C(=O)N=c2sc3ccccc3n2C)cc(OC)c1OC,16,1%,-3%,7,5%,1%
O=C(CSCc1ccc(Br)cc1)N1CCCC1,25*,1%,0%,27,-1%,2%
COc1ccc(NC(=O)C2C3CC/C=C\CCC32)cc1 (stereo not given),24*,4%,1%,57*,6%,-1%
CCC(Cn1nnc2ccccc2c1=O)NC(=O)Nc1cc(C)cc(C)c1 (stereo not given),/,/,/,/,-4%,-1%
Cc1nc2ccn(Cc3cccs3)c(=O)c2cc1C(=O)N1CCN(c2ccccc2)CC1,/,/,/,/,7%,-5%
Cc1c(NC(=O)Nc2ccc(C#N)cc2)c(=O)n(-c2ccccc2)n1C,-6,5%,4%,37,-26%,2%
Cc1ccc(-c2nc3ncccc3o2)cc1NC(=O)c1ccc2c(c1)OCO2,/,/,/,/,/,-6%
CCSc1nc(N)nc(-c2cccs2)c1C#N,31*,2%,1%,68*,-9%,-11%
COc1ccc(NC(=O)Cn2c(=O)ccc3cc(S(=O)(=O)N4CCCC4)ccc32)cc1Cl,/,/,/,/,3%,0%
COC(=O)C(CCSC)NC(=O)c1cc2c(n(-c3ccc(C)cc3)c1=O)CC(C)(C)CC2=O (stereo not given),/,/,/,/,-1%,1%
CCCCCOC(=O)Nc1nc(=O)n(C2O[C@H](C)[C@@H](O)[C@@H]2O)cc1F (stereo not given in full),/,/,/,/,/,-22%
CCC(C)NC(=O)CSc1nc2n[nH]c(C)c2c(=N)n1-c1cc(Cl)ccc1C (stereo not given),/,/,/,/,-1%,-2%
O=S(=O)(NCCc1ccccc1)c1cccc(S(=O)(=O)N2CCOCC2)c1,-6,4%,4%,-12,35µM*,-1%
CN1CCN(CCCNC(=O)c2cnn(-c3ccccc3)c2-n2cccc2)CC1,/,/,/,/,-14%,-2%
COc1ccc(CNC(=O)C(CCSC)NS(=O)(=O)c2ccc3c(c2)oc(=O)n3C)cc1 (stereo not given),/,/,/,/,5%,0%
SMILES,CHX counter,LmPK inh,Giardia FBPA inh,Shiga inhibitor,Sm TGR inh,TbPYK inhibitor
O=c1c2ccccc2nc2n1CCN2Cc1ccc(Cl)cc1,33*,1%,-3%,38,-3%,2%
CCOC(=O)c1c(C)[nH]c(C(=O)COC(=O)CNC(=O)C2CCCCC2)c1C,34*,8%,1%,146*,-9%,1%
CCC1c2ccc(C)n2CCN1C(=O)Nc1ccc(F)cc1 (stereo not given),12,6%,?,21,10µM*,-17%
O=C(/C=C/N1CCOCC1)c1ccc(-c2ccccc2)cc1,42*,-1%,5%,50,?,0%
Cc1nn(C)c(-c2n[nH]c(=S)n2-c2ccccc2)c1Cl,10,-15%,-29%,+,-1%,?
O=c1[nH]c(=S)n(C2CC2)c(O)c1C=Nc1ccc2c(c1)OCO2,14*,4%,-23%,37,-26%,-3%
CCOC(=O)c1nnn(-c2nonc2-n2cccc2)c1CCl,9,7%,17%,-6,8.9µM*,3%
CCOc1ccc(OCC)c(NC(=O)C2CCN(S(=O)(=O)c3ccc(Br)s3)CC2)c1,/,/,/,/,7%,1%
COc1cccc(NC(=O)N2CCCC2C(=O)Nc2ccc3c(c2)OCCO3)c1 (stereo not given),8,-2%,-1%,-3,-8%,1%
O=C(c1c(F)cccc1F)N(Cc1ccccn1)C1CC1,24*,0%,-2%,56,1%,4%
COc1ccc(-n2cnc3cc(NCc4cccs4)ccc32)cc1,51*,4%,-20%,100*,13%,-18%
C[C@@]12CC[C@@H]3c4ccc(O)cc4CC[C@H]3[C@H]1C[C@@H](O)[C@H]2O,/,/,1%[21.7 µM],/,/,/
CN(C)c1ccc(C(CNC(=O)c2cccs2)N(C)C)cc1 (stereo not given),50*,0%,5%,51*,-5%,2%
CN(C)c1ccc(/C=C/C(=O)c2ccc3c(c2)OCCO3)cc1[N+](=O)[O-],43*,-17%,1%,+,4%,5%
O=C(N/N=C/c1ccc(N2CCCCC2)o1)C(O)(c1ccccc1)c1ccccc1,1,-1%,-26%,-4,22µM*,/
CCOC(=O)N1CCN(C(=O)c2ccc3c(c2)sc2nc(-c4ccccc4)cn23)CC1,53*,-5%,0%,43*,10%,-16%
COc1ccccc1NC(=O)Cn1c(=O)n(Cc2cccs2)c(=O)c2cccnc21,/,/,/,/,1%,4%
CCN(CC)C(=O)CSc1nc(N)c(C#N)c(-c2cccs2)c1C#N,-4,6%,4%,-8,0%,-9%
O=C(NCCc1ccc(Cl)cc1)c1ccc(CS(=O)(=O)Cc2ccccc2F)o1,/,/,/,/,-26%,-8%
CCc1nc(CN(C)C(=O)C2CCC(=O)N(CCc3cccc(F)c3)C2)no1 (stereo not given),22*,1%,/,33,-25%,-10%
Cc1sc2nc(-c3ccc(Br)cc3)oc(=O)c2c1C,-3,0%,3%,-7,11%,0%
Cc1ccc(-c2cc(C(=O)O)c3cc(Br)ccc3n2)s1,23*,-7%,-12%,42*,?,6%
Oc1ccc(N=Nc2ccc3c(c2)OCO3)c2ccccc12,58*,-15%,10%,78*,-5%,/
CCC(C)NC(=O)c1ccc(CSCc2ccc(Cl)cc2)o1 (stereo not given),-1,2%,5%,2,0%,-1%
CCC(=O)N1c2ccccc2CC1C(=O)NCCN1CCN(c2cc(Cl)ccc2C)CC1 (stereo not given),/,/,/,/,0%,-8%
CCOc1ccc(-c2nnn(CC(=O)c3ccc4c(c3)OCCO4)n2)cc1OCC,34*,-1%,-3%,18,-2%,1%
CCOC(=O)c1ccc(NC(=O)Nc2ccccn2)cc1,24*,-8%,-2%,61*,1%,6%
COC1CCCN(C(=O)c2ccc3nc(Cc4cccc(Cl)c4)oc3c2)C1 (stereo not given),17,0%,/,49*,4%,-15%
NCc1csc(Nc2cc(Oc3ccccc3)ncn2)n1,/,/,/,/,/,-6%
CC(=O)Nc1ccc(NC(=O)CCS(=O)(=O)c2ccc3c(c2)oc(=O)n3C)cc1,-11,-5%,/,-1,?,2%

# Bioassay records from PubChem BioAssay.
